The text below walks through data of PubChem BioAssay (NCI).

Common to all, as to assay: NCI-60 one-dose screen, 48 h (100 = growth as untreated, 0 = no growth, -100 = all killed)
Conditions in all cases: 10 µM unless noted

Assay [1] deals with EKVX NSCLC.
Assay [2] has as its system SN12C renal.
For assay [3], the system named is UO-31 renal.
The subject of assay [4] is TK-10 renal.
In assay [5] the test system is ACHN renal.
Assay [6] deals with CAKI-1 renal.
Assay [7] concerns CCRF-CEM leukemia.
For assay [8], the system named is MOLT-4 leukemia.
Assay [9] concerns SR leukemia.
The subject of assay [10] is RPMI-8226 leukemia.
Assay [11] relates to OVCAR-8 ovarian.
For assay [12], the system named is OVCAR-5 ovarian.
Assay [13] concerns OVCAR-4 ovarian.
Assay [14] deals with SK-OV-3 ovarian.
Assay [15] relates to IGROV1 ovarian.
Assay [16] has as its system OVCAR-3 ovarian.
Assay [17] deals with NCI/ADR-RES ovarian.
Assay [18] concerns T-47D breast.
Assay [19] deals with HS 578T breast.
Assay [20] concerns A498 renal.

The structures appear in SMILES notation. This is part of a sample that, as a whole, favours compounds with a hit. Of some 83,000 tested, about 20% had one in any assay.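 The endpoint reported here, percent growth, reads 100 for growth as untreated, 0 for no net growth and -100 for all cells dead.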 Unmarked numbers belong to inactive results. Active and inactive are the calls of the source. Rule for the calls: active = growth percent below 10; inactive = the rest.

Take `NS(=O)(=O)c1cccc(Nc2nc(SCC(=O)c3ccc([N+](=O)[O-])cc3)nc3ccccc23)c1`: the growth is 70.9% in assay [1]; 56.9% in [2]; 40.5% in assay [3]; 95.6% in [4]; 45.8% in [5]; 27.6% in assay [6]. Further, the growth in assay [7] was 12%; in assay [8], -6.08% (active); in [9] it was 17.5%; in [10] it was -9.57% (active); in assay [11], 24.1%; in assay [12], 108%. For the same compound, the growth in assay [13] was 43%; in [14], 73.5%; in assay [15], 16.6%; in assay [16], 36.5%; in assay [17], 72.7%; in [18], 10.8%.

In the case of `CCOC(=O)c1c(Nc2ccccc2)nn2c(N)c(C#N)c(-c3ccccc3)nc12`, the growth in assay [1] is 82.3%; in [2], 93.9%; in [3], 81.1%; in [4], 105%; in assay [5] it was 83.4%; in assay [6] it was 72%. In addition, the growth in assay [7] was 68.3%; in [9], 58.9%; in [10], 68.8%; in assay [11], 94%; in [12], 109%; in assay [13], 82.5%. In addition, the growth in [14] is 108%; in assay [15], 90.2%; in [16] it was 94.5%; in [19], 75.2%; in assay [17] it was 88.7%; in [18], 55.5%.

As for `O=C(CCN1C(=O)/C(=C/c2ccccc2)SC1=S)N1CCOCC1`, the growth in [1] was 82.3%; in assay [2], 81.7%; in assay [3] it was 72.9%; in assay [5] it was 67%; in [6] it was 88.2%; in [20] it was 90.5%. In addition, the growth in assay [7] was 49.1%; in assay [8], 89.4%; in assay [9], 65.4%; in assay [10], 67.7%; in assay [11] it was 99.6%; in assay [12], 94.8%. For the same compound, the growth in assay [13] was 101%; in assay [14], 98.5%; in assay [15] it was 88.5%; in assay [16] it was 110%; in [19] it was 100%; in [17] it was 98.8%. Besides, the growth in assay [18] was 65.7%.

Turning to `COc1ccc(COc2ccc(/C=C3/C(=O)Nc4cc(Cl)ccc43)cc2)cc1`, the growth in assay [1] was 95.8%; in [2], 94.1%; in assay [3] it was 79.4%; in [5] it was 95.7%; in assay [6], 88.3%; in assay [20], 83.7%. The growth in [7] was 6.11% (active); in assay [8], 108%; in assay [9], 109%; in assay [10] it was 89.9%; in assay [11], 96.3%; in assay [12] it was 96.2%. In addition, the growth was 93.5% in assay [13]; 107% in assay [14]; 92.4% in assay [15]; 102% in assay [16]; 89% in assay [19]; 94.4% in assay [17]. The growth in assay [18] was 90.2%.

On to `O=C(CN1C(=O)/C(=C/c2ccccc2)SC1=S)N1CCOCC1`, for which the growth in assay [1] was 96.3%; in [2], 94.7%; in [3], 71.4%; in assay [5], 77.9%; in assay [6], 93.7%; in assay [20] it was 112%. Moreover, the growth in assay [7] is 88%; in [8], 99.1%; in assay [9], 85.8%; in [10] it was 89.6%; in [11], 102%; in assay [12], 97.6%. In addition, the growth is 109% in assay [13]; 95.4% in assay [14]; 97.4% in assay [15]; 115% in assay [16]; 106% in assay [19]; 106% in assay [17]. Besides, the growth in [18] was 77.9%.

Take `CN(C)CCCNc1c2ccc(Cl)cc2nc2c1oc1ccc(Cl)cc12`: the growth in assay [1] is 44.4%; in [2], -74.4% (active); in assay [3], 45.2%; in assay [5], -96.8% (active); in assay [6] it was -85% (active); in assay [20] it was 37.9%. Besides, the growth in assay [7] was 2.17% (active); in assay [8] it was -4.89% (active); in [9], -12.3% (active); in assay [10] it was -27.2% (active); in assay [11], -78.6% (active); in assay [12], -7.04% (active). For the same compound, the growth was 0.544% (active) in assay [13]; 60.5% in assay [14]; -64.3% (active) in assay [15]; -52.6% (active) in assay [16]; 60.9% in [19]; 2.92% (active) in [17]. In [18], the growth was 84.4%.

Turning to `CCC/C=C/C=C/C(=O)N[C@@H](Cc1cc(F)cc(F)c1)C(=O)N[C@@H]1C(=O)N2CCC[C@H]2C(=O)N2CCCC[C@H]2C(=O)N[C@@H](C)C(=O)N2C[C@H](C)C[C@H]2C(=O)O[C@H]1C`, the growth in assay [1] is 32.1%; in [2], 20.3%; in assay [3], 29.7%; in assay [5], 23.1%; in [6] it was 11.5%; in assay [20], 3.26% (active). In addition, the growth in assay [7] is 28.9%; in [8], 34.7%; in [9], 27.1%; in assay [10], -0.71% (active); in assay [11] it was 18.4%; in assay [12] it was 24.6%. For the same compound, the growth in assay [13] was 22.3%; in [14] it was 30%; in assay [15], 40.8%; in [16], 19.1%; in [19], 31%; in [17], 20.8%. Further, the growth in [18] was 15.9%.

On to `OC1CCN(CCCOc2c3ccccc3nc3c2oc2ccc(Cl)cc23)CC1`, for which the growth was 14.8% in assay [1]; 18.8% in assay [2]; 12.8% in [3]; 5.57% (active) in assay [5]; 12.8% in assay [6]; -8.33% (active) in assay [20]. Further, the growth in assay [7] was 19.2%; in assay [8], 9.39% (active); in assay [9] it was 8.25% (active); in assay [10] it was -3.88% (active); in assay [11], 18.7%; in assay [12], 21.2%. The growth is 19.1% in assay [13]; 45.6% in assay [14]; 1.4% (active) in [15]; 27.7% in assay [16]; 32% in assay [19]; 21.5% in assay [17]. In addition, the growth in assay [18] is 35.9%.
